Measured values reported in PubChem BioAssay (NCI).
This is part of a sample that, as a whole, favours compounds with a hit. Of some 83,000 tested, about 20% had one in any assay.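 Cells were grown in 96-well plates and exposed to the test compound at a single concentration for 48 hours; results are reported as percent growth, with values below 10 considered active.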 A number with no mark means an inactive call. Calls of active or inactive are those of the source.

Columns and labels:
Assay in all cases: NCI-60 one-dose screen, 48 h (100 = growth as untreated, 0 = no growth, -100 = all killed)
Details in all cases: 10 µM
[1] = system: HCT-15 colon
[2] = system: HT29 colon
[3] = system: SNB-75 CNS
[4] = system: SNB-19 CNS
[5] = system: U251 CNS
[6] = system: PC-3 prostate
[7] = system: SK-MEL-5 melanoma
[8] = system: UACC-62 melanoma
[9] = system: LOX IMVI melanoma
[10] = system: SK-MEL-28 melanoma
[11] = system: SK-MEL-2 melanoma
[12] = system: EKVX NSCLC
[13] = system: SN12C renal
[14] = system: UO-31 renal
[15] = system: TK-10 renal
[16] = system: ACHN renal
[17] = system: CAKI-1 renal
[18] = system: A498 renal
[19] = system: CCRF-CEM leukemia
[20] = system: MOLT-4 leukemia

Row | Structure (SMILES) | growth [1] | growth [2] | growth [3] | growth [4] | growth [5] | growth [6] | growth [7] | growth [8] | growth [9] | growth [10] | growth [11] | growth [12] | growth [13] | growth [14] | growth [15] | growth [16] | growth [17] | growth [18] | growth [19] | growth [20]
1 | Cc1cc(Cl)ccc1Nc1nc(C(F)(F)F)ccc1C(=O)N/N=C/c1cccc(O)c1 | 23% | 23.7% | 28.9% | 63.5% | 30.5% | 29.7% | -52.1% (active) | 38.7% | 35.9% | 52.4% | 16% | 20.8% | 52.3% | 6.02% (active) | 85.9% | 28.3% | 25.5% | -41.5% (active) | 4.04% (active) | 
2 | CCN(CC)CCCC(Nc1c2ccc(Cl)cc2nc2ccc(OC)cc12)c1ccc(F)cc1 (centres undefined) | 1.06% (active) | 5.7% (active) | 93.3% | 45.7% | -29% (active) | 73% | -95.7% (active) | 109% | -73.2% (active) | -83.5% (active) | 116% | 40.2% | 25.7% | -43.3% (active) | -59.6% (active) | -58.9% (active) | 87.6% | 59.5% | -18.5% (active) | 2.74% (active)
3 | N#Cc1ccc(C(=O)CSc2nccc(Nc3ccc(C(=O)O)cc3)n2)cc1 | 106% | 104% | 106% | 99% | 106% | 99.5% | 99.1% | 103% | 101% | 110% | 106% | 108% | 103% | 84.7% | 110% | 107% | 99.7% | 95.7% | 94% | 104%
4 | CN1C(=O)C2(Nc3cc(Cl)ccc3S2)c2cc(Cl)ccc21 (centres undefined) | 76.7% | 101% | 69.2% | 97.2% | 93.2% | 73.7% | 84.9% | 69.9% | 78.8% | 101% | 108% | 79.2% | 82.2% | 56.9% | 125% | 92.3% | 82.2% | 73% | 71.6% | 82.5%
5 | NS(=O)(=O)Oc1ccc(-c2ccc3sccc3c2)cc1 | 103% | 107% | 97.3% | 101% | 88.8% | 96.5% | 95.9% | 61.6% | 95.2% | 97.6% | 105% | 13.3% | 94.3% | 82.1% | 94% | 94.1% | 83.6% | 99.8% | 108% | 97.4%
6 | O=C1OC(C(Cl)(Cl)Cl)OC1C(Cl)(Cl)Cl (centres undefined) | 109% | 105% | 104% | 102% | 104% | 86.8% | 107% | 95.3% | 97% | 107% | 102% | 106% | 97.1% | 89.4% | 110% | 113% | 113% | 109% | 104% | -10.8% (active)
7 | C=CCN(CC=C)C(=O)[C@H](CC)[C@@H]1CC[C@@H](C)[C@@H]([C@H](C)[C@@H](O)[C@@H](C)C(=O)[C@H](CC)C2O[C@]3(C=CC(=O)[C@]4(CC[C@@](C)([C@H]5CC[C@](O)(CC)[C@H](C)O5)O4)O3)[C@H](C)C[C@@H]2C)O1 (some centres undefined) | 11.5% | 16.7% | 38.7% | 23.8% | 30.5% | 14.7% | -12.3% (active) | 10.7% | 36.9% | 19.8% | 22.1% | 12.8% | 19.8% | 0.66% (active) | 35.5% | 5.47% (active) | 13.7% | 22.2% |  | 
8 | CNS(=O)(=O)Oc1ccc(-c2ccc3occc3c2)cc1 | 92.8% | 99.1% | 106% | 101% | 94.1% | 90.6% | 101% | 87.3% | 96.4% | 94.4% | 108% | 38.6% | 97.7% | 90.4% | 98.5% | 99.5% | 93.3% | 102% | 87.7% | 96.2%
9 | O=C(COc1cccc(/C=C2\CSc3ccccc3C2=O)c1)c1ccc(Cl)cc1 | -49.7% (active) | -86.3% (active) | 94.6% | 60.8% | -97.9% (active) | -39.6% (active) | -94.4% (active) | -73.9% (active) | -100% (active) | -81.7% (active) | -71.6% (active) | 68.1% | -6.61% (active) | -79% (active) | -4.52% (active) | -65.6% (active) | -65.2% (active) | 54% | -51.6% (active) | -67.3% (active)
10 | CCN(CC)CCN1c2nc3ccccc3cc2Sc2cc3ccccc3nc21 | 3.28% (active) | -92.3% (active) | -7.91% (active) | 36.4% | 5.23% (active) | -13.8% (active) | -68.1% (active) | -0.283% (active) | -100% (active) | -50.4% (active) | -35.9% (active) | -3.38% (active) | 27% | -64.1% (active) | 82% | 24.9% | 8.6% (active) | 25.7% | -27.3% (active) | -47.8% (active)
11 | CC(=O)Nc1ccc(CC[C@H]2CCC/C=C/[C@@H]3C[C@H](O)C[C@H]3[C@H](O)/C=C/C(=O)O2)cc1 | 9.69% (active) | -26.2% (active) | 30.3% | 25.9% | 15.2% | 18.9% | -88.6% (active) | 18.7% | -64.9% (active) | 6.75% (active) | -28.6% (active) | 8.89% (active) | 5.85% (active) | 6.87% (active) | -45.5% (active) | 4.68% (active) | 16% | -32.9% (active) | -4.29% (active) | -6.82% (active)
12 | COc1cc(C2CC(c3cc(Cl)c(C)cc3O)=NN2c2ccc(S(N)(=O)=O)cc2)cc(OC)c1OC (centres undefined) | 16.7% | 1.52% (active) | 45.7% | 48.7% | 16.9% | 0.104% (active) | -4.95% (active) | 16.3% | 16.2% | 31.7% | 37.7% | 16.9% | 13.7% | 4.12% (active) | 15.3% | 3.29% (active) | 11.4% | 43.3% |  | 
13 | Cc1cc(=O)n2nnc3cc(C(F)(F)F)ccc3n12 | 101% | 104% | 116% | 109% | 107% | 101% | 109% | 102% | 106% | 118% | 99.2% | 107% | 106% | 84% | 93.6% | 108% | 113% | 103% | 103% | 91.3%
14 | O=C(O)c1cc([N+](=O)[O-])ccc1Oc1ccccc1 | 95.4% | 90.8% | 98.1% | 98.4% | 95.9% | 89.2% | 84.6% | 103% | 93.1% | 107% | 103% | 97.9% | 95.3% | 83.5% | 88.5% | 101% | 101% | 102% | 101% | 
15 | CC(C)c1cc(N=O)cc(C(C)C)c1O | 98.4% | 109% | 99.9% | 95.2% | 98.5% | 97.5% | 105% | 96.3% | 96.1% | 105% | 107% | 105% | 94.2% | 90.2% | 115% | 98.6% | 95.2% | 108% | 101% | 89.1%
16 | NC(CSC(c1ccccc1)(c1ccccc1)c1cccc2ccccc12)C(=O)O (centres undefined) | 102% | 113% | 87.6% | 84.9% | 93% | 84.3% | 82.6% | 90.4% | 96.9% | 93.7% | 98.6% | 88% | 82.7% | 84.3% | 115% | 97.4% | 89.9% | 100% | 86.2% | 88.1%
